The OligoGym collection

Each sequence was assayed against LMO4 (assay: pooled miR-30 sensor sort-seq; sequence = guide strand). Settings: shRNA.
Further: reference of the scale not given here.

| Sequence | sensor-assay potency score (higher = more potent) |
| --- | --- |
| TAACCTAATGTAGTCATTTCTG | -0.956 |
| TAGTGGATTGCTCTGAAGTGAA | -0.987 |
| TTCACTCGCAGGAATCGACTGT | 0.156 |
| TAGAGCATGTAAAACACTTAAG | -1.33 |
| TTGGTGTAACAGGACGTGCCGA | -0.708 |

Each sequence was assayed against LNPEP in the same assay as above. Settings: shRNA.

| Sequence | sensor-assay potency score (higher = more potent) |
| --- | --- |
| TTGTTGTATAAAAAGTTCCTTT | -0.495 |
| TTTCTCATTACTTTCATCTGTG | 0.22 |
| TTGAATAGATGCATAGCTGTGA | 0.497 |
| TACAGAAACAGCAACCACGATG | -0.798 |
| TACTGTGTCAGTAACTTTCTGG | 0.276 |
| TTGAATAATTTCTTCCTTCAGT | -0.0999 |
| TTCTGTACAAGCTTATTCCAGT | -0.169 |
| TTTTGTTCTTCTCTGCTTCAGA | -0.123 |
| TTTCTTGGCTTGAAACTGCTGA | 0.246 |
| TTATAGATGAGGTCTGTCTGAA | 0.0575 |
| TAAATAACTACATACTGCCCAA | -0.52 |
| TTCTCTTTGACAAAATCCCATG | -1.18 |

Each sequence was assayed against LNX1 in the same assay as above. Settings: shRNA.

| Sequence | sensor-assay potency score (higher = more potent) |
| --- | --- |
| TTACAGTTATACAAGCACCGTG | -0.215 |
| TACAGTTATACAAGCACCGTGG | -0.0834 |
| TTGGATAATGATATGGACCAGT | -0.0255 |
| AAAGCTTTGAGTACTATCGAGG | -0.642 |
| TTGAGAATCACATGAAAGCTGT | 0.307 |
| TAGATGATCATACTTTTCCTGA | -0.507 |
| TTTATTCTTCCATCTCTGCTTA | 0.44 |
| TAGTTAGAGTAATTCTTCCTTT | -0.396 |
| TTCTTCGTAATACAATATCTTT | -1.2 |
| TTTTTGGATATTTACCACCTTC | -0.64 |
| TTGAGTACTATCGAGGATGATG | -0.956 |
| TAATACAATATCTTTACAGTTA | -0.86 |

The sequences below were run against LONP1 in the same assay as above. Settings: shRNA.

| Sequence | sensor-assay potency score (higher = more potent) |
| --- | --- |
| TTTCCGTAACACCTTCTCCACT | -1.42 |
| TAGAAGTCCTTCTTGTTCTCGG | 0.532 |
| TAACACCTTCTCCACTTGCTTC | -1.18 |
| ATCCTTGTCGTCCTTCTCCAGG | -1.37 |
| ATCTGCAGCACTGACTCCCTGT | -0.477 |
| TCGTCGATGAGGATCAGGGGGT | -0.954 |
| TTCAAATTCCTTCTTCAGCAGG | -0.339 |
| AAACACTGGATGATCTTCCCGG | 0.233 |
| TTGCGGACACCGCTCTCGCGGC | -1.33 |
| TCTCTCTTTAGAAAGACGCCGA | -0.565 |
| TGAAGCGGAAGTACTCTCGGTT | -0.124 |
